FLuc inh: Photinus pyralis luciferase inhibition | P08659 | purified P. pyralis luciferase, luminescence, biochemical | Potency, µM (top dose mostly 115 µM), actives largely listed as inhibitors | actives 2.5% (n = 76,000) | AID 1347043; further: nearly all actives have a fitted effect of over 65% in size
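Purified P. pyralis luciferase (10nM final) in 50mM Tris acetate pH 7.5, 10mM Mg acetate, 0.01% Tween-20, 0.05% BSA with 10uM D-luciferin and 10uM ATP. Compounds titrated qHTS. Luminescence imaged on CCD.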
HEK293 tox: kills HEK 293 cells; HEK 293 viability, ATP luminescence (CellTiter-Glo), 48-72 h; Potency, µM (doses to about 115 µM), for inactives: at the highest dose activity change, negative = cytotoxicity, most hits filed as inhibitors; actives 6.6% (n = 94,000); further: nearly all actives have a fitted effect of over 60% in size
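Read-out: CellTiter-Glo ATP luminescence. Cells: HEK 293, 250 cells/well. Exposure: 48 or 72 hr, 37 degree Celsius.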
hNpr1 antagonist: human Npr1 receptor antagonism | AID 1347048 | actives 1.6% (n = 76,000) | HEK293 hNpr1 GloSensor cGMP, ANP-stimulated luminescence | P16066 | Potency, µM (top dose mostly 46.3 µM), for inactives: top-dose activity change, negative = inhibition, hits mostly inhibitors; calls by dose curve; further: nearly all actives have a fitted effect of over 60% in size
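Compound pre-incubated 30 min at room temperature on GloSensor-loaded HEK293 cells stably carrying hNpr1 and the pGS-40F cGMP biosensor. Stimulation uses hNppA at 0.1 nM final; luminescence is taken at baseline and 20 min post-agonist.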
NIH3T3 tox: kills NIH 3T3 cells. NIH 3T3 viability, CellTiter-Glo ATP luminescence, 48-72 h. Potency, µM (series often up to 96.7 µM), without a hit: at the top dose activity change, negative = cytotoxicity, usual class: inhibitors. actives 4.3% (n = 94,000). AID 1345082; further: nearly all actives have a fitted effect of over 55% in size
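NIH 3T3 cells at 400 cells/well received 23 nL of compound by pintool and were incubated 48 or 72 h at 37 °C. Viability was read as ATP-coupled CellTiter-Glo luminescence.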
GPT2 inhibitor: blocks human glutamate pyruvate transaminase 2; Q8TD30; Recombinant GPT2, coupled pyruvate oxidase/HRP Amplex Red fluorescence; Potency, µM (highest dose often 57.7 µM), for the others: at the highest dose activity change, negative = inhibition, usual class: inhibitors; actives 0.25% (n = 100,000); further: nearly all actives have a fitted effect of over 60% in size
Target sequence (Q8TD30 whole entry, looked up): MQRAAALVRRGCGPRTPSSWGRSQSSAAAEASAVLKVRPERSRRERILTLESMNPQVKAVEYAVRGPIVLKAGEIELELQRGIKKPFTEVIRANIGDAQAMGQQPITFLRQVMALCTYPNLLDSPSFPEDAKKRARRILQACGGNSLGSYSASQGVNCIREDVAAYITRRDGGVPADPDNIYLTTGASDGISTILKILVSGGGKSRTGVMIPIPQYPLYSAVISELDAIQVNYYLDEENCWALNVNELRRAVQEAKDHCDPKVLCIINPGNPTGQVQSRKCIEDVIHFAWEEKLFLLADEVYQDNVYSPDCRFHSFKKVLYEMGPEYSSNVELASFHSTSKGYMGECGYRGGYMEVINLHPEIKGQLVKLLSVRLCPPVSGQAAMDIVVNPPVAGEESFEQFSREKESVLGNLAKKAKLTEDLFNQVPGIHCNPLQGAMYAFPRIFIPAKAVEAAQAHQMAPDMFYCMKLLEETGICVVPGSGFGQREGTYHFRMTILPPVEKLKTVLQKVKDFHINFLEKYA
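GPT2 10ng/uL, a-KG 250uM, L-Ala 2mM, HEPES pH7.5 + 0.0001% Tween; 30 min RT. Then Amplex mix (PO/HRP/ThPP), 30 min RT dark, fluorescence. AOA 50uM used as positive control.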
Numbers without * were called inactive; [ ] = another dose, or the depositor's remark. Only some compounds are listed: those with a hit (about 10% of all), similar ones and a draw of the others. Unless noted, the call rests on the fitted dose curve; in most records, active means well fitted curve in the direction sought with a large enough effect; inconclusive means small, poorly fitted or top-dose-only effect, or another doubt; inactive means no such curve, though single readings can be large; an effect the other way counts as inactive or inconclusive. On the % scale 0 is the no-effect control and ±100 the full control effect; potency means the concentration at half of the fitted maximal effect.

For Cn1ncc2c(C(=O)NCCCc3ccccc3)cc(-c3ccc([S+](C)(=O)[O-])cc3)nc21 the results were HEK293 tox 50µM*, NIH3T3 tox inconclusive and GPT2 inhibitor -35%.
Screening CC(C)CNC(=O)c1cn2cc(-c3ccccc3)sc2n1 returned HEK293 tox 71µM*, NIH3T3 tox inconclusive and GPT2 inhibitor -10%[88.5 µM].
Screening CC(C)(C)CC(=O)N1CCC(N2C(=O)C3(CCCCC3)C2c2ccncc2)CC1 (stereo not drawn) returned FLuc inh inactive, HEK293 tox inactive, hNpr1 antagonist 6%, NIH3T3 tox inactive and GPT2 inhibitor inactive.
For Cc1noc(-c2cn(C3CCN(C(=O)c4ccc(C)s4)CC3)nn2)n1 the results were FLuc inh inactive, HEK293 tox -9%, hNpr1 antagonist 25%, NIH3T3 tox -26% and GPT2 inhibitor -8%.
Screening COCCN1C(=O)CC[C@]2(C(=O)NCc3cccc(Cl)c3)CCCC[C@@H]12 returned FLuc inh inactive, HEK293 tox -12%, hNpr1 antagonist -7%, NIH3T3 tox -18% and GPT2 inhibitor -19%.
For COc1ccc(CN2Cc3[nH]nc(-c4ccc(N5CCN(C)CC5)cc4)c3CC2=O)cc1 the results were FLuc inh inactive, HEK293 tox 45µM*, hNpr1 antagonist -3%[70.6 µM], NIH3T3 tox 79µM* and GPT2 inhibitor -16%[88.5 µM].
For CC(=O)c1ccc(NC(=O)N[C@H]2CO[C@H]3[C@@H]2OC[C@@H]3Nc2nccc(-c3cccs3)n2)cc1 the results were FLuc inh inactive, HEK293 tox 4%, hNpr1 antagonist 1%, NIH3T3 tox -1% and GPT2 inhibitor -3%.
For S=C(NC1CCCCC1)N[C@H]1CO[C@H]2[C@@H]1OC[C@@H]2n1cc(-c2ccccn2)nn1 the results were FLuc inh inactive, HEK293 tox 89µM*, hNpr1 antagonist inconclusive, NIH3T3 tox inconclusive and GPT2 inhibitor -26%[88.5 µM].
`OC1CC(c2cc(NCCOc3ccccc3)ncn2)C1` (stereo not drawn) gave FLuc inh inconclusive, HEK293 tox inconclusive, hNpr1 antagonist inconclusive, NIH3T3 tox inconclusive and GPT2 inhibitor -4%.
Screening Cn1ncc2c(C(=O)NCC#N)cc(-c3ccc(F)cc3)nc21 returned HEK293 tox inconclusive and NIH3T3 tox 35µM*.
For CC(C)c1ccc(CN2CC(CN[S+](=O)([O-])c3ccccc3)C3(C2)CN(c2ccccc2)C3)cc1 (stereo not drawn) the results were FLuc inh inactive, HEK293 tox inconclusive, hNpr1 antagonist -4%, NIH3T3 tox 40µM* and GPT2 inhibitor 2%.
For CCOC(=O)C1CCN(C(=O)Cc2ccc(N(Cc3ccccc3)C(=O)c3ccco3)cc2)CC1 the results were FLuc inh inactive, HEK293 tox 40µM*, hNpr1 antagonist -23%, NIH3T3 tox inconclusive and GPT2 inhibitor -1%.
Screening Fc1ccc(C(c2ccc(F)cc2)N2CCN(CC=Cc3ccccc3)CC2)cc1 returned GPT2 inhibitor 4.3µM*.
O=C(Nc1ccccc1)Nc1ccc([C@H]2OCC(=O)N(Cc3ccc(F)cc3)[C@@H]2CO)cc1 was read as FLuc inh inactive, HEK293 tox 40µM*, hNpr1 antagonist -16%, NIH3T3 tox inconclusive and GPT2 inhibitor -29%.
For CC(C)c1ccc(CC(=O)N2CCCc3ncc(C(=O)N4CCCC[C@@H]4Cc4ccccc4)cc32)cc1 the results were FLuc inh inactive, HEK293 tox 45µM*, hNpr1 antagonist -7%, NIH3T3 tox 35µM* and GPT2 inhibitor inconclusive.
Screening COc1ccccc1-c1ccnc(N[C@H]2CO[C@H]3[C@@H]2OC[C@@H]3NS(=O)(=O)c2ccc3ccccc3c2)n1 returned FLuc inh inactive, HEK293 tox 32µM*, hNpr1 antagonist inconclusive, NIH3T3 tox inconclusive and GPT2 inhibitor -21%.
`CC(=O)NC1(C)CCN(Cc2cccc(-c3ccccc3)c2)C1` (stereo not drawn) gave FLuc inh inactive, HEK293 tox inconclusive, hNpr1 antagonist 1%[70.6 µM], NIH3T3 tox -26%[138 µM] and GPT2 inhibitor -8%[88.5 µM].
COCCN1C(=O)c2ccccc2C(C(=O)Nc2nc3ccccc3s2)C12CCCCC2 (stereo not drawn) was read as FLuc inh inconclusive, HEK293 tox inconclusive, hNpr1 antagonist -16%, NIH3T3 tox 45µM* and GPT2 inhibitor inactive.

Screens (PubChem BioAssay)
